“And” between values parts separate entries of the source, which are not always exact repeats. Equal entries are not always repeated. In all, about 73,000 compounds went through this assay and about 2,500 (3.4%) were called active. Another 7% or so got no clear call; they are omitted. The sample holds actives, similar compounds and a random draw of the others, so the mix is not that of the screen. The call rests on the fitted dose curve; in most records, active means well fitted inhibition curve with a large enough effect; inconclusive means small, poorly fitted or top-dose-only effect; inactive means no such curve, though single readings can be large or run the other way. Some structures have more than one record in an assay (separate samples or runs), and their calls can disagree.
On the % scale 0 is the no-effect control and ±100 the full control effect; potency means the concentration at half of the fitted maximal effect.

Chain of 3-hydroxyacyl-CoA dehydrogenase type-2 (Homo sapiens) (Q99714 whole entry, looked up): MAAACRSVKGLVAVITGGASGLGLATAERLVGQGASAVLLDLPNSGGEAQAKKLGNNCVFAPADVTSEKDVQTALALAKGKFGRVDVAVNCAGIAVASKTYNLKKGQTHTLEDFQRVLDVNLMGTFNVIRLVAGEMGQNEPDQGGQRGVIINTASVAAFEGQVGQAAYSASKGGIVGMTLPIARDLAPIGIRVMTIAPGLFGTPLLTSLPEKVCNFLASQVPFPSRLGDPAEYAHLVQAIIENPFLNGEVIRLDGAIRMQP
Chain of 3-hydroxyacyl-CoA dehydrogenase type-2 (Homo sapiens) (Q99714 whole entry, looked up): as above

This assay addresses 3-hydroxyacyl-CoA dehydrogenase type-2 (Homo sapiens) (UniProt Q99714). Nature of the assay: qHTS Assay for Inhibitors of HADH2 (Hydroxyacyl-Coenzyme A Dehydrogenase, Type II). Further: nearly all actives have a fitted effect of over 60% in size. Particulars: recombinant HADH2, NADH fluorescence, beta-hydroxybutyryl-CoA; series mostly up to 57.1 µM; activity change, negative = inhibition: at the top concentration. From the text:
Assay Overview: NIH Molecular Libraries Screening Centers Network [MLSCN] NIH Chemical Genomics Center [NCGC] Structural Genomics Consortium [SGC] Grant Number: None HADH2: Hydroxyacyl-Coenzyme A dehydrogenase, type II, was supplied by researchers at the Structural Genomics Consortium, Oxford University lab (PI Udo Oppermann). The mitochondrial enzyme 17-hydroxysteroid dehydrogenase type 10 (HSD17-10) previously classified as type II hydroxyacyl-CoA dehydrogenase (HADH2) catalyzes the NAD+ dependent oxidation of a variety of substrates including acyl-CoAs, androgens and neurosteroids as well as bile acids(Shafqat N, Marschall HU, Filling C, et al. Biochemical Journal. 2003;376(Pt 1):49-60). The role in neurodegeneration by binding to amyloid-peptide led to its identification (Oppermann UC, et al FEBS Letters. 1999;451(3):238-242 and Yan SD, et al. Nature. 1997;389(6652):689-695), and mutations in its gene appear to be causative for 2-methyl-3-hydroxybutyryl-CoA dehydrogenase deficiency (Ofman R, et al. American Journal of Human Genetics. 2003;72(5):1300-1307). The enzyme was produced by E.coli fermentation as His-tagged recombinant for the purpose of X-ray structure determination, and had been mass-spectrometry characterized. Inhibition of HADH2 activity was screened by utilizing beta-hydroxybutyryl coenzyme A as an electron donor and NAD+ as an electron acceptor/cofactor. An increase in the fluorescence intensity due to conversion of NAD+ to NADH was used to measure the enzyme activity.
Assay Protocol: Buffer: 100 mM Tris-HCl pH 9.0, containing 0.01 % Tween-20. Reagents/Controls: Buffer in columns 3 and 4 as negative control (no enzyme). Substrate/cofactor solution: 1 mM NAD+ and 90 uM beta-hydroxybutyryl coenzyme A (Sigma-Aldrich, St. Louis, MO) final concentrations dispensed throughout the plate. Enzyme: 20 nM HADH2 final concentration in columns 1, 2, 5-48. Column 1 is neutral (100% activity). Column 2 contained titration of apomorphine (Sigma-Aldrich, A 4393, PubChem CID 2215, top concentration 500 uM, then 1:2 dilution in duplicate) Assay Steps: Three uL of enzyme were dispensed to 1536-well Greiner black solid bottom plates. Compounds and controls (23 nL) were transferred via Kalypsys PinTool. The plates were incubated for 15 min at room temperature, and then 1 uL of substrate/cofactor solution was added to start the reaction. The plates were immediately transferred to and read every 30 seconds for 4 min on ViewLux High-throughput CCD imager (Perkin-Elmer) using 360 nm excitation and 450 nm emission fluorescence protocol. The fluorescence intensity difference between the last and the first time points was used to compute reaction progress.
(In qHTS, concentration-response curves come from the screen itself.)
Consider `C#CCCCCCCCCCCCCCCCC(=O)O`, for which the “activity change, negative = inhibition” value is -6.22% (inactive).

For `c1cncc(CNc2ccnc(-c3ccc4c(c3)OCO4)n2)c1`, the Potency was 25.1 µM (active). Regarding `Cc1cccn2c(=O)c3cc(C(=O)N4COCC4(C)C)n(C)c3nc12`, the Potency is 25.1 µM (active).

With `CCCCc1cc(=O)oc2cc(C)cc(OCc3nn[nH]n3)c12`, the Potency was 25.1 µM (active). For `c1ccc2nc(C3=NCCN3)cnc2c1`, the “activity change, negative = inhibition” value was -2.79% (inactive). Still for that read-out and setting: for `c1ccc2[nH]c(NCCN3CCOCC3)nc2c1` the value was -7.67% (inactive).

On to `O=C(NCc1ccccn1)c1ccc2nc(-c3ccco3)c(-c3ccco3)nc2c1`, for which the Potency was 5.01 µM (active). `O=C(Cn1ccc(=O)[nH]c1=O)Nc1ccc(C(=O)O)c(O)c1`: the activity change, negative = inhibition was -10.7% [at 11.4 µM] (inactive). Still for that read-out and setting: for `COc1ccc(-n2c(C)cc(C(=O)CSc3nnc(-c4cccs4)o3)c2C)cc1` the value was -5.17% (inactive).

Turning to `O=C1CC(c2cccc(Br)c2)C2=C(CCCC2=O)N1` (stereo not given), the “activity change, negative = inhibition” value is 1.13% (inactive). Consider `CCCc1[nH]nc2c1C(c1ccc(OC(=O)c3ccco3)cc1)C(C#N)=C(N)O2` (stereo not given), for which the “activity change, negative = inhibition” value is -4.83% (inactive). Turning to `COc1ccc(N)c(C)c1`, the “activity change, negative = inhibition” value is -15.2% (inactive). Same read-out and setting: to `COC(=O)c1ccc2c(=O)n(CC3CCCO3)c(=S)[nH]c2c1` (stereo not given) belongs -4.1% (inactive). As to `N#C/C(=C\c1ccc(O)c(O)c1)C(N)=O`, the Potency was 31.6 µM (active).

On to `CC[C@@H]1Cc2cc(O)ccc2C2=C1c1ccc(O)cc1C[C@H]2CC`, for which the Potency is 25.1 µM (active). Regarding `COc1ccc(-c2nc3cnc(Oc4ccccc4)nc3n(Cc3cccs3)c2=O)cc1`, the “activity change, negative = inhibition” value was 0.264% (inactive). Same read-out and setting: to `CCC[C@@H]1C[C@@]1(CCC)C(NS(=O)(=O)c1cccc2cccnc12)c1ccc(Cl)cc1` (stereo not given in full) belongs -3.66% (inactive); to `C/C(CCN1CCCCc2nc(C)c(C)cc21)=N\O[C@@H](C)c1cn([C@@H]2COC[C@@H]2O)nn1`, -2.51% [at 11.4 µM] (inactive); to `COc1cccc([C@H](O)Cn2cc(-c3ccc(CON=C(C)C)cc3)nn2)c1`, 4.01% [at 11.4 µM] (inactive). The same measure, in the same setting: for `CCOC(=O)N/N=C1/C[C@@H](O)[C@@H](O)[C@@H]2[C@@H]3C(=O)N(CC)C(=O)[C@H]3CC[C@H]12` the value was 11.3% [at 11.4 µM] (inactive).

`O=c1[nH]c(-c2cccs2)nc2ccccc12`: the “activity change, negative = inhibition” value was -19.2% (inactive). For the compound `CCN1CCCC1CNC(=O)c1cc2c(=O)n(C)c3ccccc3c2n1C` (stereo not given), the Potency was 31.6 µM (active).

As for `O=C1[C@H]2[C@H]3[C@H](O)[C@H](O)C/C(=N/OCc4ccccc4)[C@H]3CC[C@@H]2C(=O)N1Cc1ccccc1`, the activity change, negative = inhibition was -3.88% [at 11.4 µM] (inactive). Same read-out and setting: for `O=C(c1cc(C(F)(F)F)cc(C(F)(F)F)c1)N1CCC2(CC1)CN(c1ccncc1)C2` the value was -2.98% (inactive); for `CCCOc1ccc(C2c3c(oc4cc(C)c(C)cc4c3=O)C(=O)N2CCCN2CCOCC2)cc1` (stereo not given), -2.03% (inactive). As to `CN(CCc1ccccn1)S(=O)(=O)c1ccc2c3c(cccc13)C(=O)N2`, the Potency is 31.6 µM (active). Consider `C=CCOC(=O)COCCC(C)C`, for which the “activity change, negative = inhibition” value was -9.83% (inactive). Still for that read-out and setting: for `O=C1C(c2[nH]c3ccccc3c2O)=Nc2ccccc21` the value was 13.6% (inactive); for `c1ccc(-n2nnnc2N2CCOCC2)cc1`, 5.51% (inactive); for `Cc1csc(NC(=O)CN2CCCCCC2)n1`, -0.72% (inactive). Turning to `CCCCC[C@H](O)CCCC(=O)O`, the “activity change, negative = inhibition” value is 0.156% (inactive). Consider `Cc1nc2cnc(N3CCNCC3)nc2n(Cc2ccc(F)cc2)c1=O`, for which the “activity change, negative = inhibition” value is -1.77% (inactive). Still for that read-out and setting: to `c1ccc2c(Nc3ccncc3)nc(-c3ccoc3)nc2c1` belongs -3.7% (inactive); to `CNc1cc(-c2c(C)noc2C)ncn1`, 1.11% (inactive). For the compound `CCCCCCc1ccc(O)cc1O`, the “activity change, negative = inhibition” value is -15.6% (inactive). The same measure, in the same setting: for `C[N+](C)(C)CCCCCNCC12CC3CC(CC(C3)C1)C2` the value was 8.85% (inactive). For the compound `O=S(=O)(O)c1ccc(O)c2ncccc12.O=S(=O)(O)c1ccc(O)c2ncccc12.[Zn]`, the activity change, negative = inhibition is -19.7% [at 11.4 µM] (inactive). For the compound `N#C/C(=C\c1ccc(O)c(O)c1)C(=O)NCc1ccccc1`, the Potency result was “inactive and 15.8 µM (active)”.

For the compound `Cc1c(C(=O)N2CCOCC2)[nH]c2ccc(OCc3ccccc3)cc12`, the “activity change, negative = inhibition” value was -11.1% (inactive). Turning to `N#Cc1cccc(-c2nc3cnc(N4CCNCC4)nc3n(C3CC3)c2=O)c1`, the “activity change, negative = inhibition” value was 170% (inactive). Turning to `COc1ccccc1CNc1nc(-c2c(C)noc2C)nc2ccccc12`, the “activity change, negative = inhibition” value was -25.4% (inactive). With `c1ccc(CSc2nnc(-c3ccco3)c(-c3ccco3)n2)cc1`, the Potency was 5.01 µM (active). As for `COc1ccc(N2CCN(C(c3cc4ccc(C)cc4[nH]c3=O)c3nnnn3C3CCCC3)CC2)cc1` (stereo not given), the “activity change, negative = inhibition” value was 1.4% (inactive). On the same count and under the same terms, to `CCOC(=O)Cc1csc(NC(=O)Nc2ccccc2)n1` belongs -0.891% (inactive); to `CCOC(=O)c1cc2n(c1C)-c1ccccc1C2=O`, 5.2% (inactive). `CCOc1cc(C2C(C(=O)OC)=CN(C3CCCC3)C=C2C(=O)OC)cc(Br)c1O`: the “activity change, negative = inhibition” value is 106% (inactive).

`C[C@@H]1CC[C@H]2[C@H](C)[C@H]3[C@H](C[C@H]4[C@@H]5CC=C6C[C@@H](O)CC[C@@]6(C)[C@@H]5C[C@@H](O)[C@]34C)N2C1`: the “activity change, negative = inhibition” value was -8.91% [at 11.4 µM] (inactive).

Consider `O=C(CCOc1ccccc1)NCc1ccccc1`, for which the “activity change, negative = inhibition” value is 11% (inactive). Consider `c1n[nH]c(NCc2ccc3c(c2)OCO3)n1`, for which the “activity change, negative = inhibition” value is 3.73% (inactive). On the same count and under the same terms, for `CCCCC(=O)Nc1ccc2c(c1)OCCO2` the value was -4.77% (inactive).
